Experimental data as given in the antibiotic and cytotoxicity screens of Wong et al. (2023).
Hit rate of the full screen: of about 39,000 compounds, about 3,300 (8.5%) were called active. This is one part of a sample in which actives are shown more often than they occur.

Each compound was assayed on HepG2 (assay: cytotoxicity call (relative viability < 0.9)). Settings: 10 µM.

| Compound | cytotoxicity call |
| --- | --- |
| Cc1n[nH]c(C)c1N | inactive |
| C[C@@H]1CCCCO[C@@H](CN(C)CC2CC2)[C@H](C)CN([C@@H](C)CO)C(=O)c2cc(NC(=O)CCC(F)(F)F)ccc2O1 | inactive |
| C[C@@H]1CCCCO[C@@H](CN(C)C(=O)NC2CCCCC2)[C@H](C)CN([C@@H](C)CO)C(=O)c2cc(NS(=O)(=O)c3ccccc3)ccc2O1 | active |
| O=C1c2ccccc2[C@@]2(Cc3ccccc3N(C3CC3)C2=O)[C@H](c2ccc(CO)cc2)N1Cc1ccccc1 | active |
| C[C@H](CO)N1C[C@H](C)[C@@H](CN(C)C(=O)Nc2ccccc2)Oc2ccc(NC(=O)Cn3cnnn3)cc2CC1=O | inactive |
| COc1cc(OC)c2c(c1)OC(c1ccccc1)CC2=O (configuration not stated) | inactive |
| C[C@H](CO)N1C[C@H](C)[C@@H](CN(C)S(=O)(=O)c2cn(C)cn2)Oc2ncc(/C=C/c3ccccc3)cc2C1=O | inactive |
| Cc1ccc(S(=O)(=O)Nc2ccc3c(c2)C(=O)N([C@H](C)CO)C[C@H](C)[C@@H](CN(C)C(=O)c2ccccc2)OCCCC[C@@H](C)O3)cc1 | inactive |
| O=C(C[C@@H]1C[C@H]2c3cc(NC(=O)c4ccc5c(c4)OCO5)ccc3O[C@H]2[C@@H](CO)O1)NCc1ccc(Oc2ccccc2)cc1 | inactive |
| C[C@H](CO)N1C[C@H](C)[C@@H](CN(C)C(=O)Nc2cc(F)ccc2F)Oc2cc(/C=C/c3ccccc3)ccc2S1(=O)=O | inactive |
| C[C@H](CO)N1C[C@H](C)[C@@H](CN(C)Cc2ccc(-c3ccccc3)cc2)Oc2ccc(NC(=O)Nc3ccc4c(c3)OCO4)cc2C1=O | inactive |
| C[C@H](CO)N1C[C@H](C)[C@H](CN(C)S(=O)(=O)c2ccccc2)Oc2c(NC(=O)c3ccncc3)cccc2C1=O | inactive |
| Cc1ccc(S(=O)(=O)Nc2ccc3c(c2)C(=O)N([C@H](C)CO)C[C@H](C)[C@H](CN(C)Cc2ccc(Oc4ccccc4)cc2)O3)cc1 | inactive |
| Cc1noc(C)c1NC(=O)Nc1ccc2c(c1)C(=O)N([C@@H](C)CO)C[C@@H](C)[C@@H](CN(C)C(=O)NC1CCCCC1)OCCCC[C@@H](C)O2 | inactive |
| C[C@H]1CN([C@@H](C)CO)C(=O)Cc2cc(NC(=O)Nc3ccc(Cl)c(Cl)c3)ccc2O[C@H]1CN(C)S(=O)(=O)c1ccc(Oc2ccccc2)cc1 | inactive |
| C[C@@H]1CN([C@@H](C)CO)C(=O)c2cc(NS(=O)(=O)c3cccs3)ccc2O[C@@H](C)CCCCO[C@H]1CN(C)Cc1ccc2c(c1)OCO2 | inactive |
| C[C@@H]1CN([C@@H](C)CO)C(=O)Cc2cc(NC(=O)CCC(F)(F)F)ccc2O[C@@H]1CN(C)S(=O)(=O)c1cn(C)cn1 | inactive |
| C[C@@H]1CN([C@H](C)CO)C(=O)c2cc(C#Cc3ccccc3)cnc2O[C@H]1CN(C)C(=O)CCN1CCCCC1 | inactive |
| C[C@@H]1CN([C@@H](C)CO)C(=O)c2cccc(NC(=O)Nc3ccc(C(F)(F)F)cc3)c2O[C@H]1CN(C)Cc1ccc(C(=O)Nc2ccccc2N)cc1 | active |
| O=C(CCCN1CCC(O)(c2ccc(Br)cc2)CC1)c1ccc(F)cc1 | active |
| Cc1ccc(S(=O)(=O)Nc2cccc3c2O[C@@H](CN(C)C(=O)Nc2cccc4ccccc24)[C@H](C)CN([C@@H](C)CO)C3=O)cc1 | inactive |

| Compound | cytotoxicity call |
| --- | --- |
| C[C@@H]1CN([C@H](C)CO)C(=O)c2cc(NC(=O)Nc3ccc4c(c3)OCO4)ccc2O[C@@H]1CN(C)Cc1ccc(C(F)(F)F)cc1 | active |
| CNC[C@H]1OCCCC[C@H](C)Oc2ccc(NC(=O)c3ccncc3)cc2C(=O)N([C@@H](C)CO)C[C@@H]1C | inactive |
| C[C@H](CO)N1C[C@H](C)[C@@H](CN(C)S(=O)(=O)c2ccc(Cl)cc2)Oc2ccc(NS(=O)(=O)c3cn(C)cn3)cc2C1=O | inactive |
| CO[C@@H]1CN(C)C(=O)c2ccc(NC(=O)Nc3cccc(F)c3)cc2OC[C@@H](C)N(C(=O)Nc2cccc(F)c2)C[C@H]1C | inactive |
| CN(C)CC(=O)N[C@H]1CC[C@@H](CC(=O)NCCN2CCCCC2)O[C@@H]1CO | inactive |
| C[C@@H]1CN([C@H](C)CO)C(=O)c2cc(NC(=O)c3ccccc3)ccc2O[C@@H](C)CCCCO[C@H]1CN(C)S(=O)(=O)c1ccc(Cl)cc1 | active |
| Cc1noc(C)c1NC(=O)Nc1ccc2c(c1)C(=O)N([C@H](C)CO)C[C@@H](C)[C@H](CN(C)C(=O)Nc1ccc(C(F)(F)F)cc1)OCCCC[C@@H](C)O2 | inactive |
| COc1ccccc1NC(=O)Nc1ccc2c(c1)C(=O)N(C)C[C@@H](OC)[C@H](C)CN(Cc1ccccc1Cl)[C@H](C)CO2 | inactive |
| CC(/C=C/C(=O)NO)=C\c1ccccc1OCc1cn(C[C@@H]2CCCN2S(=O)(=O)c2ccc(C)cc2)nn1 | active |
| CO[C@@H]1CN(C)C(=O)c2cc(NS(C)(=O)=O)ccc2OC[C@@H](C)N(C(=O)c2ccc3c(c2)OCO3)C[C@@H]1C | inactive |
| C[C@H]1CN([C@@H](C)CO)C(=O)c2cccc(NC(=O)c3cnccn3)c2O[C@H]1CN(C)C(=O)Nc1ccc2c(c1)OCO2 | inactive |
| CO[C@H](C(=O)[C@@H](O)[C@@H](C)O)[C@H]1Cc2cc3cc(O[C@H]4C[C@@H](O[C@H]5C[C@@H](O)[C@@H](O)[C@@H](C)O5)[C@@H](O)[C@@H](C)O4)c(C)c(O)c3c(O)c2C(=O)[C@@H]1O[C@H]1C[C@@H](O[C@H]2C[C@@H](O[C@H]3C[C@@](C)(O)[C@@H](O)[C@@H](C)O3)[C@@H](O)[C@@H](C)O2)[C@@H](O)[C@@H](C)O1 | active |
| C[C@H]1CCCCO[C@H](CN(C)CC2CCCCC2)[C@@H](C)CN([C@@H](C)CO)C(=O)c2cc(NC(=O)C3CCCCC3)ccc2O1 | active |
| C[C@@H]1CCCCO[C@H](CN(C)CC2CCCCC2)[C@@H](C)CN([C@H](C)CO)C(=O)c2cc(NC(=O)NC3CCCCC3)ccc2O1 | inactive |
| C[C@@H]1CN([C@@H](C)CO)C(=O)c2cccc(NC(=O)Nc3ccc4c(c3)OCO4)c2O[C@H]1CN(C)Cc1ccc(Cl)c(Cl)c1 | inactive |
| CC(C)NC(=O)N(C)C[C@H]1Oc2ccc(NC(=O)C3CCCCC3)cc2CC(=O)N([C@H](C)CO)C[C@H]1C | inactive |
| Cn1cnc(CCNC(=O)C[C@H]2CC[C@@H]3[C@H](COC[C@@H](O)CN3C(=O)C3CC3)O2)c1 | inactive |
| O=C(C[C@H]1CC[C@@H](NC(=O)CN2CCOCC2)[C@H](CO)O1)NC1CCC1 | inactive |
| C[C@@H]1CN([C@H](C)CO)C(=O)c2cc(NC(=O)Cc3ccccc3)ccc2O[C@@H](C)CCCCO[C@H]1CN(C)S(=O)(=O)c1ccc(Cl)cc1 | inactive |
| COCCNC(=O)C[C@H]1C[C@@H]2c3cc(NS(C)(=O)=O)ccc3O[C@@H]2[C@@H](CO)O1 | inactive |
| C[C@@H]1CN([C@H](C)CO)C(=O)c2cc(NC(=O)Nc3ccc(F)cc3)ccc2O[C@@H](C)CCCCO[C@@H]1CN(C)Cc1ccc2c(c1)OCO2 | inactive |
